# In PubChem BioAssay (NCATS):
# Records with an inconclusive call do not appear. Entries that show only a call come without a potency. Activity calls are given as the source filed them. Unless noted, the call rests on the fitted dose curve; in most records, active means well fitted curve in the direction sought with a large enough effect; inconclusive means small, poorly fitted or top-dose-only effect, or another doubt; inactive means no such curve, though single readings can be large; an effect the other way counts as inactive or inconclusive.
# Legend:
# [1] = molecular target: Tumor susceptibility gene 101 protein (Homo sapiens) (UniProt Q99816); test: qHTS Assay for Iinhibitors of HIV-1 Budding by Blocking the Interaction of PTAP/TSG101: Hit Validation (AID 651600); further: nearly all actives have a fitted effect of over 70% in size
# Tumor susceptibility gene 101 protein (Homo sapiens), sequence (Q99816 whole entry, looked up, the tested form may be a part): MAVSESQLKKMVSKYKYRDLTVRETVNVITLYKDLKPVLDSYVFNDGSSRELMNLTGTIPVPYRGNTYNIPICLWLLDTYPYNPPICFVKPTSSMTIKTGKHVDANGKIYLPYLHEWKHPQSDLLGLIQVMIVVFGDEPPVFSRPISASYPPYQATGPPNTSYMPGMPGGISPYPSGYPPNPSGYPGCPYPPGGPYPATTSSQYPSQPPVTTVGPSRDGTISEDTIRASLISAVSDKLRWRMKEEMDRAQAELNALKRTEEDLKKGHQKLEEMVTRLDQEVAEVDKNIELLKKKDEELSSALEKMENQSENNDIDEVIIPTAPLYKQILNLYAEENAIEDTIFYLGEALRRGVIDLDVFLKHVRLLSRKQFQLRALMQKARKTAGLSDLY
# Outline: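 Displacement of a FITC-labeled PTAP-motif peptide (50 nM) from the Tsg101 binding domain (10 uM) was monitored by fluorescence polarization after a 20 min room-temperature incubation.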
# Furin (Homo sapiens) = Furin (Homo sapiens) (UniProt P09958); test: Furin counterscreen qHTS for Zika virus inhibitors (AID 1347149);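 further: purified recombinant full-length human furin enzyme at 5 nM; fluorescence gain from furin cutting a BOC-RVRR-AMC peptide substrate over 15 min; top concentration of the series differs between compounds; nearly all actives have a fitted effect of over 70% in size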
# Furin (Homo sapiens), sequence (P09958 whole entry, looked up): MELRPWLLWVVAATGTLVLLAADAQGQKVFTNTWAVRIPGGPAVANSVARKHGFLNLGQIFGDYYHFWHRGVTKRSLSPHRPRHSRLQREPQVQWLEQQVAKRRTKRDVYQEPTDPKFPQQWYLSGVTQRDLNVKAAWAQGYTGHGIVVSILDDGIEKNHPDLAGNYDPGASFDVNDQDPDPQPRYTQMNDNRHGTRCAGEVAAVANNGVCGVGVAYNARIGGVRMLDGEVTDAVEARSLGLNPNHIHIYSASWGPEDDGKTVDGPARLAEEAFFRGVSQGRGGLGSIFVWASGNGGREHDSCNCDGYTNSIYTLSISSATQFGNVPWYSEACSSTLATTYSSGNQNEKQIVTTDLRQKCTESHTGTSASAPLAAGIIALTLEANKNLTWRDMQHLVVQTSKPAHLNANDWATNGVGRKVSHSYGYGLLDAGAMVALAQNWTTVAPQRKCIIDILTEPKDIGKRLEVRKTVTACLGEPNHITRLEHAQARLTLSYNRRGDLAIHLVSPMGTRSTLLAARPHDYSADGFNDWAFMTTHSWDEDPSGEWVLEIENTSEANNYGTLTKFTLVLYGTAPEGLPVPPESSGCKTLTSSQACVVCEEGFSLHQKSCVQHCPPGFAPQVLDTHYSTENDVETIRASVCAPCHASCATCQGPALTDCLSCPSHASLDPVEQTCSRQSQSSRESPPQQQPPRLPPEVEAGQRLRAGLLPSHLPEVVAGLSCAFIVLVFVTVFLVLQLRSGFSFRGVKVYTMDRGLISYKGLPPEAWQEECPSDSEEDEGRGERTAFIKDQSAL
# Outline: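 Fluorogenic cleavage of BOC-RVRR-AMC (2 microM final, Km ~15 µM) was monitored (ex 340, em 450 nm) at 37C after 15 min RT preincubation of 5 nM furin with compounds in HEPES pH 7.0 buffer with CaCl2 and Triton X-100. Percent inhibition was fitted to a 4-parameter Hill curve.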
# [2] = Tertiary RLuc qRT-PCR qHTS assay for Zika virus inhibitors (AID 1347169); further: nearly all actives have a fitted effect of over 55% in size; further: potency means the concentration at half of the fitted maximal effect
# Outline: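 Orthogonal cell-based infection assay using recombinant ZIKV-RLuc (Cambodian) in Vero cells; compound added prior to virus at MOI 1-2. Incubation lasts 48-72 hrs at 37 degrees C before live-cell Renilla substrate is added and luminescence measured.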
# [3] = molecular target: Cytochrome P450 3A4 (Homo sapiens) (UniProt P08684); test: qHTS Assay for Inhibitors and Substrates of Cytochrome P450 3A4 (AID 884); further: nearly all actives have a fitted effect of over 50% in size
# Cytochrome P450 3A4 (Homo sapiens), sequence (P08684 whole entry, looked up): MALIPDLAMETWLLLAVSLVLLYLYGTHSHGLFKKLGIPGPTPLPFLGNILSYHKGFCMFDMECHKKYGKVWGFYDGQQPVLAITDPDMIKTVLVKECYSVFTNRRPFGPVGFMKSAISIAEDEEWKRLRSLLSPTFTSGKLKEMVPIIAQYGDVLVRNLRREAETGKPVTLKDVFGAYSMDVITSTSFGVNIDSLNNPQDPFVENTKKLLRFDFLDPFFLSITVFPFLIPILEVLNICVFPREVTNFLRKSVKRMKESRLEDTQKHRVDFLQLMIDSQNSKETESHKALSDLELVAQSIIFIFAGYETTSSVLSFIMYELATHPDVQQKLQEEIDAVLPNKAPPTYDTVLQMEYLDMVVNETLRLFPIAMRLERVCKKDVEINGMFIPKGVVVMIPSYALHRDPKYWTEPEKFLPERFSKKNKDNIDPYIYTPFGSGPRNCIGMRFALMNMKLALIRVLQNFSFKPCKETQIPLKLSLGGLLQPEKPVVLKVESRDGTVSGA
# Outline: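 20 nM human CYP3A4 with 25 uM Luciferin-PPXE (at KM) in 200 mM KPO4, preincubated 10 min with compound; NADPH regeneration started a 60 min RT reaction. Luciferin detected by luminescence, normalized to 57 uM ketoconazole as full inhibition.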
# [4] = test system: Zika virus NS2B-NS3 protease (unlinked complex); test: Confirmatory screen GU AMC qHTS for Zika virus inhibitors (AID 1347153); further: nearly all actives have a fitted effect of over 70% in size;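 on potency: enzyme at 25 nM with substrate at 10 µM below its Km of 18.3 µM; potency means the concentration at half of the fitted maximal effect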
# Outline: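 Noncovalent NS2B hydrophilic domain/NS3 protease complex (25 nM) in 10 mM Tris-HCl pH 8.0, 0.01% Tween 20 was preincubated 15 min at room temperature with compounds. Then 10 µM AMC substrate (Km 18.3 µM) was added; fluorescence was read over 15 min and fitted to a 4-parameter Hill equation.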
# [5] = ZIKV-mCherry secondary qHTS for Zika virus inhibitors (AID 1347158); further: potency means the concentration at half of the fitted maximal effect
# Outline: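 Vero cells, 5,000/well, plated overnight at 37 °C, then compound added and infected with recombinant ZIKV-mCherry at MOI 1 for 48-72 h. PFA-fixed, Hoechst nuclear stain, high-content imaging; cells with mCherry intensity above 450 RFU scored infected, reported as percent infection.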
# [6] = test system: Zika virus NS2B-NS3 protease (linked); test: 384 well plate NINDS AMC confirmatory qHTS for Zika virus inhibitors (AID 1347163); further: nearly all actives have a fitted effect of over 50% in size; further: potency means the concentration at half of the fitted maximal effect
# Outline: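 Linked protease 5/30/60 nM final; cpds up to 1 mM final, ~15 min preinc. Substrate Ac-VKTGKR-AMC 30 microM final. RT, dark, 25 min; FI ex 355/em 460; normalized to no-enzyme/no-inhibitor ctrls.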
# [7] = test system: Zika virus NS2B-NS3 protease (linked construct); test: 384 well plate NINDS Rhodamine confirmatory qHTS for Zika virus inhibitors (AID 1347164); further: potency means the concentration at half of the fitted maximal effect; nearly all actives have a fitted effect of over 65% in size
# Outline: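 Compounds are incubated about 15 minutes with linked protease (5, 30 or 60 nM final). Rhodamine 110-tagged Ac-LKRR substrate (10 microM final) is added and fluorescence measured after 25 minutes.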
# [8] = test system: Zika virus NS2B-NS3 protease (linked construct); test: Confirmatory screen NINDS AMC qHTS for Zika virus inhibitors (AID 1347152); further: nearly all actives have a fitted effect of over 70% in size; further: potency means the concentration at half of the fitted maximal effect
# Outline: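 In this dose-response qHTS, AMC release from 10 microM Bz-Nle-KRR-AMC by 1 nM linked protease is measured over 15 minutes (about 20% conversion) at pH 8.0. Percent inhibition is fitted to a 4-parameter Hill curve.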
# [9] = test system: Zika virus NS2B-NS3 protease; test: Primary screen GU AMC qHTS for Zika virus inhibitors (AID 1347154); further: nearly all actives have a fitted effect of over 70% in size; further: potency means the concentration at half of the fitted maximal effect
# Outline: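 Unlinked Zika NS2B hydrophilic domain/NS3 protease domain noncovalent complex (25 nM final) in 10 mM Tris-HCl pH 8.0, 0.01% Tween 20, with AMC peptide substrate. Fluorescence (ex 340, em 450 nm) change over 15 min, room temperature; percent inhibition fitted to 4-parameter Hill equation.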
# [10] = Confirmatory screen NINDS Rhodamine qHTS for Zika virus inhibitors (AID 1347161); further: potency means the concentration at half of the fitted maximal effect; nearly all actives have a fitted effect of over 60% in size
# Outline: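 Enzyme (25 nM, linked NS2B-NS3) was preincubated 15 min with compound in 10 mM Tris-HCl pH 8.0, 0.01% Tween 20. Rhodamine110 substrate (1.5 microM) was then added and fluorescence read at start and after 15 min.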
# [11] = Vero cells viability qHTS for Zika virus inhibitors (AID 1347167)
# Outline: (§1)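 Counter-screen for cytotoxicity of hits from NS2B-NS3 protease qHTS. Overnight-attached cells (2.5 x 10^5 cells/mL, DMEM/4% FBS) were dosed in titration, incubated 24 to 48 hours, then assayed by CellTiter Glo.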
# [12] = HepG2 cells viability qHTS for Zika virus inhibitors (AID 1347168)
# Outline: as §1
# [13] = Primary qHTS for small molecule stabilizers of the endoplasmic reticulum resident proteome: Secreted ER Calcium Modulated Protein (SERCaMP) assay (AID 1508630)
# Outline: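 GLuc-SERCaMP-expressing SH-SY5Y cells, pretreated 16 h with compound, are challenged with thapsigargin to empty ER calcium stores; after 4 h, coelenterazine is added directly to the medium and luminescence is imaged.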
# [14] = molecular target: Calcium and integrin-binding protein 1 (Homo sapiens) (UniProt Q99828); test: Primary qHTS for Identification of Calcium Integrin Binding Protein 1 (CIB1) Competitor (AID 1508620);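 further: GST tagged CIB1 binding a fluorescein labelled alphaIIb integrin peptide tracer; top concentration of the series differs between compounds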
# Calcium and integrin-binding protein 1 (Homo sapiens), sequence (Q99828 whole entry, looked up): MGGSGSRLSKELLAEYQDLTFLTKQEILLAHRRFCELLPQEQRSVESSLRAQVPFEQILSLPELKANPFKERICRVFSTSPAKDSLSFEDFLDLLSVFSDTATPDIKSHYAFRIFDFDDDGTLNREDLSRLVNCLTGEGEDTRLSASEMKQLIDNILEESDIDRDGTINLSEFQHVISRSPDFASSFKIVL
# Outline: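 Fluorescence polarization competition: CIB1-GST (1 uM final) preincubated with compound 15 min at room temperature, then FITC-labeled alphaIIb peptide (100 nM final) added for another 15 min. Polarization read at Ex 480/Em 540.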
# [15] = qHTS profiling of the MIPE4 collection as inhibitors of Plasmodium falciparum (3D7) proliferation (AID 743344; call rule not given here); details: P. falciparum 3D7 in erythrocytes, SYBR Green DNA fluorescence, 72 h; at 28.5 µM (top of the series)
# Outline: (§2)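 Erythrocytes infected with P. falciparum (0.3% parasitemia, 2.5% hematocrit) incubated with compounds 72 h at 37 C, 5% CO2. Lysis with saponin/Triton buffer containing SYBR Green I, overnight at room temperature in the dark; DNA fluorescence (485/535 nm) normalised to 0.29 uM artemisinin and DMSO.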
# [16] = qHTS profiling of the MIPE4 collection as inhibitors of Plasmodium falciparum (DD2) proliferation (AID 743345; call rule not given here); details: P. falciparum Dd2 in erythrocytes, SYBR Green DNA, 72 h; at 28.5 µM (top of the series)
# Outline: as §2
# [17] = qHTS profiling of the MIPE4 collection as inhibitors of Plasmodium falciparum (DD2) proliferation (Rep 2) (AID 743346; call rule not given here); details: P. falciparum Dd2 in erythrocytes, SYBR Green DNA, 72 h; at 28.5 µM (top of the series)
# Outline: as §2
# [18] = qHTS profiling of the MIPE4 collection as inhibitors of Plasmodium falciparum (HB3) proliferation (AID 743347; call rule not given here); details: P. falciparum HB3 in erythrocytes, SYBR Green DNA, 72 h; at 28.5 µM (top of the series)
# Outline: as §2
# [19] = molecular target: Cytochrome P450 3A4 (Homo sapiens) (UniProt P08684); test: qHTS Assay for Activators of Cytochrome P450 3A4 (AID 885); further: potency means the concentration at half of the fitted maximal effect; nearly all actives have a fitted effect of over 65% in size
# Outline: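 20nM CYP3A4 + 25uM Luciferin-PPXE (=KM), 200mM KPO4; cpd 10 min RT; NADPH regen, 60 min RT; stop w/ detection buffer, 20 min; luminescence. Normalized to 57 uM ketoconazole.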
smiles,measurement,setting,value
CCOC(=O)c1ccc(NC(=O)CSc2nc(-c3cccs3)cc(C(F)(F)F)c2C#N)cc1,outcome,[1],inactive
same,Potency,Furin (Homo sapiens),inactive
same,Potency,[2],inactive
COc1cc(O)c2c(=O)cc(-c3ccc(OC)c(-c4c(O)cc(O)c5c(=O)cc(-c6ccc(O)cc6)oc45)c3)oc2c1,Potency,[3],inactive
same,Potency,[4],44.1 µM (active)
same,Potency,[5],11.2 µM (active)
same,Potency,[6],35.5 µM (active)
same,Potency,[7],112 µM (active)
same,Potency,[2],16.5 µM (active)
CCCCc1nn(-c2ccccc2C(F)(F)F)c(=O)n1Cc1ccc(-c2ccccc2S(=O)(=O)NC(=O)c2sccc2C)cc1,Potency,[8],24.1 µM (active)
same,Potency,[4],21.5 µM (active)
same,Potency,[9],21.2 µM (active)
same,Potency,[10],4.41 µM (active)
same,Potency,[7],28.2 µM (active)
same,Potency,[11],inactive
same,Potency,[12],inactive
same,Potency,[13],inactive
N#Cc1ccc(OCC2CN(Cc3cccc(C(F)(F)F)c3)C(=O)c3c(ccnc3-c3ccc(OCC(=O)O)cc3)O2)cc1 (configuration not stated),Potency,[8],inactive
same,Potency,[5],inactive
same,Potency,[7],39.8 µM (active)
same,Potency,[2],inactive
O=C(OCC#CCSc1nnc(-c2ccc(Cl)cc2)o1)c1ccc(F)cc1,Potency,[8],inactive
same,Potency,[4],inactive
same,Potency,[2],inactive
same,outcome,[14],inactive
O=C(O)c1cc(NCc2cc(O)ccc2O)ccc1O,"parasite growth, % of DMSO control",[15],85.7%
same,"parasite growth remaining, % of DMSO control (lower = more inhibition)",[16],96.7%
same,"parasite growth, % of control (lower = inhibition)",[17],67.1%
same,"growth, % of control",[18],68.7%
same,Potency,[4],inactive
same,Potency,[10],12.4 µM (active)
same,Potency,[6],inactive
same,Potency,[7],22.4 µM (active)
same,Potency,[11],inactive
same,Potency,[12],inactive
same,Potency,[2],inactive
Nn1cc(Br)c(=O)[nH]c1=O,Potency,[9],inactive
O=C(O)c1c(Sc2ccccc2)c2cc(Cl)ccc2n1Cc1ccc(Cl)cc1,Potency,[3],inactive
same,Potency,[19],7.94 µM (active)
same,Potency,[8],6.81 µM (active)
same,Potency,[4],19.2 µM (active)
same,Potency,[10],1.24 µM (active)
same,Potency,[6],126 µM (active)
same,Potency,[7],22.4 µM (active)
same,Potency,[11],inactive
same,Potency,[12],inactive
same,Potency,[13],inactive
